Experimental data from ChEMBL document CHEMBL3433997, “St. Jude Leishmania screening dataset” (2016).

Molecular target: Solute carrier family 2, facilitated glucose transporter member 1 (Homo sapiens) (UniProt P11166)
Experiment: ST_JUDE_LEISH: Cytotoxicity at 2uM final concentration against transgenic Leishmania Mexicana promastigotes LmGLUT1 that are glucose transport deficient and complemented with the human glucose transporter GLUT1. Activity is measured by DNA content using SYBR green in vitro
Type: functional

Chain of Solute carrier family 2, facilitated glucose transporter member 1 (Homo sapiens) (P11166 whole entry): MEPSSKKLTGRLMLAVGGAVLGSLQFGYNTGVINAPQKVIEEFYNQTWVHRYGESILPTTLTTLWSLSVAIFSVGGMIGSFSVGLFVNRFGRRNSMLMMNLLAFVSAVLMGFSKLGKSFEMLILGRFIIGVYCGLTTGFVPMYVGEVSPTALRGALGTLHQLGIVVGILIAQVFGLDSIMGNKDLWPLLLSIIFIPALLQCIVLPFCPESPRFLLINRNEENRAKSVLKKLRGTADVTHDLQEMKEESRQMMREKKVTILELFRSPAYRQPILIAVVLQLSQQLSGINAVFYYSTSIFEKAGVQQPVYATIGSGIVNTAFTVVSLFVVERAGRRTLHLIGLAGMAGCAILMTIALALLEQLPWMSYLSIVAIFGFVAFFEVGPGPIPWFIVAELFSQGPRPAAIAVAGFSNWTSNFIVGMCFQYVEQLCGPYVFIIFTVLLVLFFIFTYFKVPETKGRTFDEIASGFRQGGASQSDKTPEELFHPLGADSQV

Structure (SMILES) | inhibition
Cc1cc(C(F)(F)F)cc(-n2ncc(-c3ccc(C(=O)NCCNCc4ccccc4)cc3)c2N)n1 | 0.77%
COc1ccc(NC(=O)CCNc2cc(C)nc(NCCOc3ccccc3)n2)cc1 | 2.22%
N#CCOc1c(C2CCN(CCCCNC(=O)c3ccc(-c4ccc(C(F)(F)F)cc4)cc3)CC2)ccc2c1CCCC2 | 4.16%
CN1CCOc2ccc(Nc3nnc(-c4cccc(-c5cccnc5)c4)o3)cc2C1 | 3.12%
CN(C)Cc1ccc(CN2CCN(CCOc3ccc(-c4ccc(Cl)cc4)cc3)CC2)o1 | 22.7%
CC(Oc1c(C2CCN(CCCCNC(=O)c3ccc(-c4ccc(C#N)cc4)cc3)CC2)ccc2c1CCCC2)C(N)=O (stereo not given) | -0.84%
O=C(/C=C/c1ccc(Cl)c(Cl)c1)N1CCC(CN2CCC(c3nc4ccccc4n3CCCO)CC2)CC1 | 4.72%
O=C(Nc1ccc(-c2nc3ccccc3[nH]2)cc1)c1ccc(Cl)c([N+](=O)[O-])c1 | 1.55%
O=C(NC1CCN(CCN2CCC(c3ccccc3C(F)(F)F)CC2)CC1)c1ccc(-c2ccc(Cl)cc2)cc1 | 9.46%
CCc1c(CCNC/C=C/C=C/CNCCc2ccc(OC)c(OC)c2CC)ccc(OC)c1OC | 3.5%
CN1CCN(CCCN(Cc2cccc(-c3ccc(CNCCc4ccccc4)cc3)c2)C(=O)c2cccs2)CC1 | 4.14%
CCCCCCCCS(=O)(=O)NCCCC1CCN(CCCCCNC(=O)C=Cc2ccc(Cl)c(Cl)c2)CC1 | 2.57%
Cc1ccccc1N1CCN(c2ncc(C(=O)NC3CC3)cc2Cl)CC1 | 6.45%
CS(=O)(=O)c1ccc(CNCc2ccc(-c3cccc(-c4nc5ccccc5[nH]4)c3)cc2)cc1 | 17.3%
O=C(NCCCCN1CCC(c2nc3ccccc3s2)CC1)c1cc2ccccc2[nH]1 | 3.02%
CC(C)C(=O)NC(Nc1ccc([N+](=O)[O-])cc1)C(Cl)(Cl)Cl (stereo not given) | 3.83%
O=C(Nc1ccnc2ccccc12)NC1CCN(CCc2ccccc2)CC1 | 12.1%
CC(=O)Nc1ccc(CN(Cc2ccc(C)cc2)Cc2cccc(Oc3ccccc3)c2)cc1 | 2.75%
FC(F)(F)c1cccc(CCNc2nccc(NCc3ccccc3Cl)n2)c1 | 5.73%
N#Cc1cccc(C(=O)Nc2ccc(-c3nc4ccccc4[nH]3)cc2)c1 | 0.28%

Structure (SMILES) | inhibition
CC(=O)Nc1ccc(OCCN(Cc2ccccc2C(F)(F)F)c2ccc(C#N)c(C(F)(F)F)c2)c(Cl)c1 | 2.42%
CC(C)Cn1cc2c(ccc3nc(N)nc(N)c32)n1 | 1.25%
O=S(=O)(c1c(Cl)cc(Cl)cc1Cl)N1CCCCC(c2ccc(F)c(F)c2)=N1 | 0.21%
CN(C)CCOc1cccc(-c2cnc(N)c(-c3nc4cc(S(C)(=O)=O)ccc4[nH]3)c2)c1 | 1.53%
Oc1ccc(CCNc2nc(NCCOc3ccccc3-c3ccccc3)nc(N3CCNCC3)n2)cc1 | 1.26%
O=C(/C=C/c1ccc(Cl)cc1)NCCCCCN1CCCN(C(=O)Nc2cccc(Cl)c2)CC1 | -2.75%
CCCCc1ccc(-c2c(N)nc(N)nc2CC)cc1 | 11.5%
COc1ccc(Nc2nc(N/N=C/c3ccc(O)cc3)nc(Nc3ccc([N+](=O)[O-])cc3)n2)cc1 | 1.19%
O=C(Nc1cccc(C(F)(F)F)c1)c1cccc(S(=O)(=O)NCC2CCCN(Cc3ccccc3)C2)c1 (stereo not given) | 1.71%
Cc1ccccc1C1CCN(C2CCC(NC(=O)/C=C/c3ccc(Cl)cc3)CC2)CC1 (stereo not given) | 1.76%
O=C(NCc1cccc(F)c1)Nc1ccc(-c2cccc(-c3nc4ccccc4[nH]3)c2)cc1 | 2.57%
c1cc(CNCCc2ccncc2)cc(-c2ccc(-c3nc4ccccc4[nH]3)cc2)c1 | 1.46%
O=C(NC1CCCCC1)N(Cc1cccc(-c2ccc(CNCCc3ccccc3)cc2)c1)C1CCN(Cc2ccccc2)CC1 | 6.68%
COc1ccc(S(=O)(=O)N(c2cc(Br)cc3c2OCC3)S(=O)(=O)c2ccc(OC)c(N3CCN(C)CC3)c2)cc1N1CCN(C)CC1 | 0.39%
CCc1cc(Br)c(CNCCCNc2cc(=O)c3ccccc3[nH]2)s1 | 0.41%
O=C(/C=C/c1ccc(CNCCN2CCOCC2)cc1)NCCc1ccccc1 | 0.21%
CCc1cc2c(Sc3nc4ccccc4[nH]3)ncnc2s1 | 0.94%
Cc1ccc(C2CCN(CCCCNC(=O)c3ccc(NC(=O)c4ccc(Cl)cc4)cc3)CC2)c(OCC(F)(F)F)c1 | 0.04%
COc1ccc2nccc([C@@H](O)CN3CCC(NCc4cnc5c(c4)NC(=O)CS5)C(F)C3)c2c1 (stereo not given in full) | -0.32%
COc1ccc2nccc([C@@H](O)CN3CCC(NC(=O)/C=C/c4ccc5ccccc5n4)CC3)c2c1 | 15.2%

Molecular target: Hexose transporter 1 (Plasmodium falciparum) (UniProt O97467)
Experiment: ST_JUDE_LEISH: Cytotoxicity at 2uM final concentration against transgenic Leishmania Mexicana promastigotes LmPfHT that are glucose transport deficient and complemented with the Plasmodium falciparum hexose transporter. Activity is measured by DNA content using SYBR green in vitro
Type: functional

Structure (SMILES) | inhibition
Cc1cc(C(F)(F)F)cc(-n2ncc(-c3ccc(C(=O)NCCNCc4ccccc4)cc3)c2N)n1 | 1.46%
COc1ccc(NC(=O)CCNc2cc(C)nc(NCCOc3ccccc3)n2)cc1 | 2.64%
N#CCOc1c(C2CCN(CCCCNC(=O)c3ccc(-c4ccc(C(F)(F)F)cc4)cc3)CC2)ccc2c1CCCC2 | 3.28%
CN1CCOc2ccc(Nc3nnc(-c4cccc(-c5cccnc5)c4)o3)cc2C1 | 2.67%
CN(C)Cc1ccc(CN2CCN(CCOc3ccc(-c4ccc(Cl)cc4)cc3)CC2)o1 | 13.8%
CC(Oc1c(C2CCN(CCCCNC(=O)c3ccc(-c4ccc(C#N)cc4)cc3)CC2)ccc2c1CCCC2)C(N)=O (stereo not given) | 1.22%
O=C(/C=C/c1ccc(Cl)c(Cl)c1)N1CCC(CN2CCC(c3nc4ccccc4n3CCCO)CC2)CC1 | 4.22%
O=C(Nc1ccc(-c2nc3ccccc3[nH]2)cc1)c1ccc(Cl)c([N+](=O)[O-])c1 | 1.9%
O=C(NC1CCN(CCN2CCC(c3ccccc3C(F)(F)F)CC2)CC1)c1ccc(-c2ccc(Cl)cc2)cc1 | 0.61%
CCc1c(CCNC/C=C/C=C/CNCCc2ccc(OC)c(OC)c2CC)ccc(OC)c1OC | 0.39%
CN1CCN(CCCN(Cc2cccc(-c3ccc(CNCCc4ccccc4)cc3)c2)C(=O)c2cccs2)CC1 | 4.22%
CCCCCCCCS(=O)(=O)NCCCC1CCN(CCCCCNC(=O)C=Cc2ccc(Cl)c(Cl)c2)CC1 | -0.32%
Cc1ccccc1N1CCN(c2ncc(C(=O)NC3CC3)cc2Cl)CC1 | 6.74%
CS(=O)(=O)c1ccc(CNCc2ccc(-c3cccc(-c4nc5ccccc5[nH]4)c3)cc2)cc1 | 15.6%
O=C(NCCCCN1CCC(c2nc3ccccc3s2)CC1)c1cc2ccccc2[nH]1 | 0.13%
CC(C)C(=O)NC(Nc1ccc([N+](=O)[O-])cc1)C(Cl)(Cl)Cl (stereo not given) | 3.53%
O=C(Nc1ccnc2ccccc12)NC1CCN(CCc2ccccc2)CC1 | 10.9%
CC(=O)Nc1ccc(CN(Cc2ccc(C)cc2)Cc2cccc(Oc3ccccc3)c2)cc1 | 3.12%
FC(F)(F)c1cccc(CCNc2nccc(NCc3ccccc3Cl)n2)c1 | 4.26%
N#Cc1cccc(C(=O)Nc2ccc(-c3nc4ccccc4[nH]3)cc2)c1 | -0.34%

Structure (SMILES) | inhibition
CC(=O)Nc1ccc(OCCN(Cc2ccccc2C(F)(F)F)c2ccc(C#N)c(C(F)(F)F)c2)c(Cl)c1 | 2.13%
CC(C)Cn1cc2c(ccc3nc(N)nc(N)c32)n1 | 0.94%
O=S(=O)(c1c(Cl)cc(Cl)cc1Cl)N1CCCCC(c2ccc(F)c(F)c2)=N1 | 2.09%
CN(C)CCOc1cccc(-c2cnc(N)c(-c3nc4cc(S(C)(=O)=O)ccc4[nH]3)c2)c1 | 2.26%
Oc1ccc(CCNc2nc(NCCOc3ccccc3-c3ccccc3)nc(N3CCNCC3)n2)cc1 | 0.85%
O=C(/C=C/c1ccc(Cl)cc1)NCCCCCN1CCCN(C(=O)Nc2cccc(Cl)c2)CC1 | -1.85%
CCCCc1ccc(-c2c(N)nc(N)nc2CC)cc1 | 9.06%
COc1ccc(Nc2nc(N/N=C/c3ccc(O)cc3)nc(Nc3ccc([N+](=O)[O-])cc3)n2)cc1 | 2.44%
O=C(Nc1cccc(C(F)(F)F)c1)c1cccc(S(=O)(=O)NCC2CCCN(Cc3ccccc3)C2)c1 (stereo not given) | 1.75%
Cc1ccccc1C1CCN(C2CCC(NC(=O)/C=C/c3ccc(Cl)cc3)CC2)CC1 (stereo not given) | 2.6%
O=C(NCc1cccc(F)c1)Nc1ccc(-c2cccc(-c3nc4ccccc4[nH]3)c2)cc1 | 4.32%
c1cc(CNCCc2ccncc2)cc(-c2ccc(-c3nc4ccccc4[nH]3)cc2)c1 | 2.38%
O=C(NC1CCCCC1)N(Cc1cccc(-c2ccc(CNCCc3ccccc3)cc2)c1)C1CCN(Cc2ccccc2)CC1 | 6.86%
COc1ccc(S(=O)(=O)N(c2cc(Br)cc3c2OCC3)S(=O)(=O)c2ccc(OC)c(N3CCN(C)CC3)c2)cc1N1CCN(C)CC1 | 0.62%
CCc1cc(Br)c(CNCCCNc2cc(=O)c3ccccc3[nH]2)s1 | -0.52%
O=C(/C=C/c1ccc(CNCCN2CCOCC2)cc1)NCCc1ccccc1 | -1%
CCc1cc2c(Sc3nc4ccccc4[nH]3)ncnc2s1 | 0.97%
Cc1ccc(C2CCN(CCCCNC(=O)c3ccc(NC(=O)c4ccc(Cl)cc4)cc3)CC2)c(OCC(F)(F)F)c1 | 1.32%
COc1ccc2nccc([C@@H](O)CN3CCC(NCc4cnc5c(c4)NC(=O)CS5)C(F)C3)c2c1 (stereo not given in full) | -0.31%
COc1ccc2nccc([C@@H](O)CN3CCC(NC(=O)/C=C/c4ccc5ccccc5n4)CC3)c2c1 | 13.2%
